Test [1] in a line: Cell Viability - Hek293 (AID 427;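 active = compounds whose dose-response curve shows a full or clear partial loss of cell viability, called from curve shape rather than a numeric limit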;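 also: potency is read from the fitted curve at half-maximal effect; cells exposed to compound for 40 hours at 37 °C before reading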). The following applies: qHTS. Put shortly:
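HEK293 cells in complete medium were exposed to compound for 40 hr at 37 °C, then cellular ATP was read by CellTiter-Glo luminescence. Data were normalized to DMSO (basal) and 100 uM tamoxifen (100% inhibition), and AC50 came from Hill fits.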

Test [2] concerns the target Mitogen-activated protein kinase 10 (Mus musculus) (UniProt Q61831). The test can be described thus: JNK3 AlphaScreen Assay (AID 530; active = well fitted curve in either direction with a large enough effect, not every such curve was filed as active;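 also: kinase came from lysate of stimulated human HepG2 cells; signal reports phosphorylation of biotinylated GST-cJun 1-79 at Ser73 with 10 µM ATP; % is scaled to controls: 0 for no effect and ±100 for the full control effect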). Particulars: JNK3 lysate, c-Jun phosphorylation; series mostly up to 57.1 µM. The method in brief:
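Inhibitors reduce antibody binding to phosphorylated biotin-cJun, lowering AlphaScreen luminescence. Lysates from HepG2 cells pre-activated by IL-1beta plus TNF-alpha supplied JNK3; compounds were titrated.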

Test [3] in a line: Cellular Toxicity (caspase-3) HepG2 (AID 654).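 Also: cells exposed to compound for 16 hours before reading; 0% = DMSO alone and 100% = caspase signal from 100 µM tamoxifen.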 Particulars: HepG2 caspase-3 activation, luminescence, 0% = DMSO only, 100% = tamoxifen; series mostly up to 92.2 µM. Put shortly:
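Cells plated 5 hr at 37 °C, compound added, incubated 16 hr at 37 °C. Caspase-Glo 3/7 reagent followed, 20 min at room temperature, then luminescence read. Activation scored as signal increase; AC50 from Hill fit.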

The nature of test [4]: Cellular Toxicity (caspase-3) BJ (AID 658). The following applies: BJ fibroblasts, luminescence, normalized: DMSO 0%, staurosporine 100%; series mostly up to 91.7 µM. Put shortly: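 Luminescent aminoluciferin-substrate cleavage reports caspase 3/7 activity in normal human BJ fibroblasts after 16 hr compound exposure at 37 °C. Normalized to DMSO (basal) and 10 uM staurosporine (100%); AC50 from Hill fit of concentration-response.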

The nature of test [5]: MultiTox-Fluor Cytotoxicity Assay - LYMP1-002 - Live Cells (AID 955). Also: % is scaled to controls: 0 for no effect and ±100 for the full control effect. Particulars: LYMP1-002 lymphoblastoid live-cell protease fluorescence viability; series mostly up to 46.1 µM. The method in brief: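 Read-out is live-cell protease activity (cell-permeant GF-AFC substrate, fluorescence Ex/Em=405/510), where a decrease indicates acute toxicity. Human lymphoblastoid cells were treated 16 hours at 37 C in a concentration series, and AC50 values came from standard Hill modelling.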

The nature of test [6]: Cell Viability - LYMP1-003 - Assay at 24 hr (AID 963).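 Also: plate controls were DMSO only for no effect and tetraoctylammonium bromide positive control for full effect.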 Particulars: LYMP1-003 lymphoblastoid cell viability; series mostly up to 92.2 µM. The method in brief: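 Cells seeded at 2500/well, 5 hr at 37 C; compounds added; 24 hr at 37 C; CellTiter-Glo added, 30 min room temperature; luminescence read. Decrease in ATP taken as cytotoxicity, AC50 from Hill modelling.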
Test [7] can be described thus: Cell Viability - LYMP2-005 (AID 967).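 Also: plate controls were DMSO only for no effect and 92 µM tetraoctylammonium bromide control for full effect.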 Particulars: LYMP2-005 lymphoblastoid cell viability; series mostly up to 92.2 µM. Put shortly: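 CellTiter-Glo luminescence (cellular ATP) read-out; LYMP2-005 lymphoblastoid cells, 2500/well, 5 h pre-incubation, then 24 h compound exposure at 37 C in complete medium. Tetraoctylammonium bromide positive control; AC50 by standard Hill fit.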

A short description of test [8]: Cell Viability - LYMP2-013 (AID 970).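 Also: 0% = DMSO only and full inhibition = tetraoctylammonium bromide control; nearly all actives have a fitted effect of over 55% in size.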 The following applies: LYMP2-013 lymphoblastoid cells viability; series mostly up to 92.2 µM. The method in brief: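 qHTS; 2500 lymphoblastoid cells/well; 5 hr 37 C settle; cpd 24 hr 37 C; CellTiter-Glo, 30 min RT; luminescence. AC50 = Hill fit.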
Test [9] in a line: Cell Viability - LYMP2-017 (AID 972). Also: % is scaled to controls: 0 for no effect and ±100 for the full control effect; nearly all actives have a fitted effect of over 55% in size. The following applies: LYMP2-017 lymphoblastoid cell viability; series mostly up to 92.2 µM. Put shortly:
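2500 cells/well, 5 h 37 C; cpd 24 h 37 C in complete medium; CellTiter-Glo, 30 min RT; luminescence (ATP). AC50 via Hill fit, qHTS.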

The nature of test [10]: Cell Viability - LYMP2-019 (AID 973).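 Also: 0% = DMSO alone and full effect = 92 µM tetraoctylammonium bromide; nearly all actives have a fitted effect of over 55% in size.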 Particulars: LYMP2-019 lymphoblastoid cell line viability; series mostly up to 92.2 µM. The method in brief: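 Luminescent ATP read-out (CellTiter-Glo, 30 min room temperature) served as the viability measure after 24 hr treatment of lymphoblastoid cells at 37 C. Concentration-response data were fitted to the Hill equation for AC50.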

The nature of test [11]: Cell Viability - LYMP2-023 (AID 975).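 Also: cellular ATP measured by luciferase luminescence as viability proxy; plate controls were DMSO only for no effect and 92 µM tetraoctylammonium bromide control for full effect; nearly all actives have a fitted effect of over 55% in size.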 The following applies: LYMP2-023 lymphoblastoid cell viability; series mostly up to 92.2 µM. The method in brief:
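2500 cells/well, 5 hr 37 C; cpd 24 hr 37 C; CellTiter-Glo, 30 min RT; luminescence. qHTS conc-response, Hill fit -> AC50. Pos ctrl tetraoctylammonium bromide.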

Test [12] in a line: Cell Viability - LYMP2-007 (AID 979).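 Also: cells exposed to compound for 24 h before reading; 0% = DMSO only and the negative end = 92 µM tetraoctylammonium bromide; nearly all actives have a fitted effect of over 60% in size.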 The following applies: LYMP2-007 lymphoblastoid cell viability; series mostly up to 92.2 µM. The method in brief:
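Luminescent ATP signal (CellTiter-Glo) serves as the viability read-out after 24 hr compound treatment of lymphoblastoid cells in complete medium at 37 C. Concentration-response data were fitted to the Hill equation to give AC50 values.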

Test [13] in a line: Cell Viability - LYMP2-024 (AID 988).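 Also: plate controls were DMSO only for no effect and 92 µM tetraoctylammonium bromide for full effect; nearly all actives have a fitted effect of over 60% in size.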 The following applies: LYMP2-024 lymphoblastoid cell viability; series mostly up to 92.2 µM. Put shortly:
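Steps: seed 2500 cells/well, 5 hr 37 C; add compound, 24 hr 37 C; add CellTiter-Glo, 30 min room temperature; read luminescence. AC50 derived by Hill modelling of concentration-dependent ATP loss.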

For test [14], the target named is Vitamin D3 receptor (Homo sapiens) (UniProt P11473). The test can be described thus: qHTS assay for small molecule agonists of vitamin D receptor signaling (AID 588543; calls by dose curve;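 also: 0% = DMSO basal and 100% = reference agonist control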). The following applies: HEK293T VDR-UAS-bla, beta-lactamase ratio, 16 h; series mostly up to 76.8 µM. The method in brief: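 GeneBLAzer VDR-UAS-bla HEK293T cells in 2% charcoal-stripped FBS medium were dosed with compound titrations for 16 h at 37 °C; CCF4 β-lactamase readout (405 nm ex, 460/530 nm em). EC50 and efficacy from Hill fits, normalized to 50 nM calcitriol (100%) and DMSO (0%).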

Test [15] deals with Thyroid hormone receptor beta (Homo sapiens) (UniProt P10828). Nature of the test: qHTS assay for small molecule agonists of thyroid hormone receptor beta signaling (AID 588545; calls by dose curve;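 also: 0% = DMSO only and 100% = 10 nM T3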). The following applies: TR-UAS-bla GripTite HEK 293, beta-lactamase ratio, agonist mode, 18 h; series mostly up to 76.7 µM. The method in brief:
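Efficacy and EC50 values derive from Hill fits of qHTS titration data, normalized to 10 nM T3 and DMSO-only wells. HEK 293 reporter cells were stimulated for 18 hrs at 37 C, with beta-lactamase activity measured by CCF4 fluorescence.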

A short description of test [16]: qHTS assay for small molecule antagonists of retinoid X receptor alpha signaling (AID 588546).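 Also: cells stimulated with 9-cis-retinoic acid as agonist; % is scaled to controls: 0 for no effect and ±100 for the full control effect.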 Particulars: HEK293T RXRa-UAS-bla, beta-lactamase ratio, antagonist mode; measured here: W530 green channel, cytotoxicity proxy. The method in brief: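 Beta-lactamase reporter inhibition, read as CCF4 fluorescence ratio (ex 405, em 460/530 nm) after 2 h at RT. HEK293T UAS-bla cells, 2500/well, were stimulated with 9-cis-RA at 500 or 100 nM final alongside test compound for 18 h at 37 C.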

Test [17] can be described thus: qHTS assay for small molecule activators of the p53 signaling pathway (AID 651743; active = well fitted activation curve with a large enough effect in the signal ratio, not every such curve was filed as active; the % refers to the signal ratio; also: % of control where 0% means no effect). The following applies: HCT-116 p53RE-bla, beta-lactamase FRET ratio, 16 h; activation: stronger effect = higher value. Put shortly: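 Cell-based beta-lactamase reporter (p53 response elements, HCT-116 background). After a 5-hour preincubation, cells received compound for 16 hours at 37 C; substrate development ran 2 hours at room temperature.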
In general terms: qHTS replaces the single test concentration by a dilution series.

Test [18] is described as follows: Cell Viability - HUV-EC-C (AID 542). Also: % is scaled to controls: 0 for no effect and ±100 for the full control effect; nearly all actives have a fitted effect of over 35% in size. The following applies: HUV-EC-C endothelial cell viability, qHTS; series mostly up to 92.2 µM. The method in brief:
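qHTS cytotoxicity: HUV-EC-C, 1000 cells/well, 5 hr settle, compound 40 hr 37 °C, CellTiter-Glo, luminescence. AC50 via Hill equation.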

The nature of test [19]: MultiTox-Fluor Cytotoxicity Assay - LYMP1-003 - Dead Cells (AID 961).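 Also: 0% = DMSO and 100% = tetraoctylammonium bromide; nearly all actives have a fitted effect of over 70% in size.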 Particulars: LYMP1-003 lymphoblastoid cells, dead-cell protease fluorescence; series mostly up to 92.2 µM. Put shortly: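 LYMP1-003 human lymphoblastoid cells (2500/well) exposed to compound 16 h at 37 C in complete medium; dead-cell protease read with bis-AAF-R110 fluorescence (Ex/Em 485/520) after 60 min at room temperature. Normalized to DMSO and 15 uM tetraoctylammonium bromide; AC50 from Hill fit.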

Test [20] can be described thus: Cell Viability - LYMP2-015 (AID 971). Particulars: LYMP2-015 lymphoblastoid cell viability; series mostly up to 92.2 µM. The method in brief: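 Luminescent ATP read-out (CellTiter-Glo) served as the viability measure after lymphoblastoid cells were exposed to compounds for 24 hours at 37 C. Concentration-response data were fitted with the Hill equation to give AC50.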

SMILES strings stand for the structures. “And” between values parts separate entries of the source, which are not always exact repeats. Equal values may be shown once. Results filed as inconclusive are left out. The source made the active and inactive calls. Unless noted, calls follow the shape of the dose curve; as a rule, active = well fitted curve in the direction sought with a large enough effect; inconclusive = small, poorly fitted or top-dose-only effect, or another doubt; inactive = no such curve, though single readings can be large; an effect the other way counts as inactive or inconclusive. Some results are limits rather than exact numbers.

Chain of Vitamin D3 receptor (Homo sapiens) (P11473 whole entry, looked up): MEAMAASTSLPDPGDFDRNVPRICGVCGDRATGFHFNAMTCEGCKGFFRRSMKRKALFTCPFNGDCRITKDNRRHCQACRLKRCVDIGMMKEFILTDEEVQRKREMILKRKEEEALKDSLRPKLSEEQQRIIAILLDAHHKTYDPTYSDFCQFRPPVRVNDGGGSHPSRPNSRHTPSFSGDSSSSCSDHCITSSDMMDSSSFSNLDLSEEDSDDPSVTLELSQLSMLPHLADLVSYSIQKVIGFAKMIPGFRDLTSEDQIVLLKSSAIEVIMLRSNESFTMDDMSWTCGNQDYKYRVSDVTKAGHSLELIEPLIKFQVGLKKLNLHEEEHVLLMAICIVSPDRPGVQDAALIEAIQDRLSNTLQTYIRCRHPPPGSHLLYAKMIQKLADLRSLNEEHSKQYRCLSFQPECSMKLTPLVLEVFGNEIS
Chain of Thyroid hormone receptor beta (Homo sapiens) (P10828 whole entry, looked up): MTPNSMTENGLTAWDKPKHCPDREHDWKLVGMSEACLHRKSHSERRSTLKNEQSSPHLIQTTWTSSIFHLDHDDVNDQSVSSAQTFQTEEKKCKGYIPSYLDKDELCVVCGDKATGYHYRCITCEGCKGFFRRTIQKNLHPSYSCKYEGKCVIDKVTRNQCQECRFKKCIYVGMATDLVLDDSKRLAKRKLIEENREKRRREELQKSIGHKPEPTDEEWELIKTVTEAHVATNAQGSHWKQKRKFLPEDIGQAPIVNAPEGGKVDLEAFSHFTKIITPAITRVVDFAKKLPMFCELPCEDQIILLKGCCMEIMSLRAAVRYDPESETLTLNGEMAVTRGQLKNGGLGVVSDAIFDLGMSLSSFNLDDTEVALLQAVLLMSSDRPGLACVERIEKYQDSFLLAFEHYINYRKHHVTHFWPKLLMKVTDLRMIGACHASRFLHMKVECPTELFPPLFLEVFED

For `Nc1cc(Cl)ccc1O`, the Potency in [1] is > 92 µM (inactive). Further, the Potency result in [2], in test [7], in [8], in [9], in test [10] and in test [11] was “inactive” each time. Also, the Potency result in test [12], in test [13] and in test [15] was “inactive” throughout. Besides, the call in test [3], in test [4], in test [5], in test [6] and in test [14] was inactive. The max response in test [16] was -1.3%. Also, the activation in [17] is -1.47% (inactive).

For `Oc1cccc(Cl)c1`, the Potency in test [1] is > 92 µM (inactive). Also, the Potency result in [2], in [18], in test [19], in test [7], in test [8] and in [20] was “inactive” throughout. The Potency entry in [9], in test [10], in test [11], in test [12], in test [13] and in test [15] was “inactive” in each case. Moreover, the outcome in [3], in test [4], in test [5] and in [14] was inactive. The max response in test [16] is -0.103%. Moreover, the activation in test [17] was 0.857% (inactive).

For the compound `CC(C)(C)OOC(=O)c1ccccc1`, in test [1], the Potency was > 92 µM (inactive). The Potency entry in test [2], in [18], in test [19], in [7], in test [8] and in test [20] was “inactive” in each case. The Potency entry in test [9], in [10], in [11], in [12], in test [13] and in test [15] was “inactive” in each case. The compound was called inactive in [3], in [4], in [5], in test [6] and in test [14]. Further, in [16], the max response was -18.8% and -11.9%. The activation in test [17] was -3.4% (inactive) and 2.14% (inactive).

As for `O=[N+]([O-])c1ccc(O)c([N+](=O)[O-])c1`, the Potency in test [1] is > 92 µM (inactive). The Potency result in test [2], in test [18], in [7], in test [8], in test [20] and in test [9] was “inactive” throughout. Besides, the Potency entry in [10], in [11], in test [12] and in test [13] was “inactive” throughout. Besides, the call in test [3], in test [4], in test [5] and in [6] was inactive. Moreover, the max response in [16] is -0.361%. In addition, in test [17], the activation was 9.63% (inactive).

For the compound `Cc1cc(N=Nc2ccccc2C)ccc1N`, the Potency in test [1] was > 92 µM (inactive). Further, the Potency entry in [18], in test [19], in [7], in test [8], in [20] and in test [9] was “inactive” throughout. The Potency entry in [10], in test [11], in test [12], in [13] and in test [15] was “inactive” throughout. For the same compound, the result in test [3], in [4], in test [5], in test [6] and in test [14] was inactive. Also, the max response in test [16] is -7.48%. Besides, the activation in test [17] was -4.82% (inactive) and -5.43% (inactive).

Consider `C(CCOCC1CO1)COCC1CO1` (stereo not given), for which the Potency in test [1] is > 92 µM (inactive). The Potency entry in test [2], in test [18], in [19], in test [7], in test [8] and in test [20] was “inactive” each time. Besides, the Potency result in test [9], in test [10], in [11], in [12] and in test [15] was “inactive” throughout. The result in test [3], in test [5], in test [6] and in test [14] was inactive. For the same compound, in test [16], the max response was found to be 5.96%. Also, the activation in test [17] was 15.9% (inactive).
